We go through 3 compounds from PubChem BioAssay AID651871 (Sanford-Burnham Center for Chemical Genomics, 2012).

In the assay the test system is HL-1. Briefly: protection of cardiomyocytes from stress damage, SAR follow-up, cell-based, panel, H9c2 and HL-1, ATP luminescence, set 2 (AID 651871).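 Also: cells exposed to stressor for 2 h before ATP readout; reference of the scale not given here.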 The conditions noted are these: H9c2/HL-1 cardiomyocytes, 2-deoxyglucose stress, with 2-deoxyglucose.
The mark [1] stands for this setting: run 9, at 79 µM (top of the series).

On to `COc1ccc2nc(-c3cc(OC)c(OC)c(OC)c3)cc(C(=O)NCC(=O)Nc3ccc(C(C)=O)cc3)c2c1`, for which, under setting [1], the activity (protection/inhibition) came out at 90%.

Consider `CCOC(=O)c1cccc(NC(=O)CNC(=O)c2cc(-c3cc(OC)c(OC)c(OC)c3)nc3ccccc23)c1`, for which the activity (protection/inhibition) under setting [1] stood at 91.8%.

Take `COc1ccc2c(c1OC)C(=O)N1c3ccccc3C(=O)N(Cc3cccc(Cl)c3Cl)C21` (stereo not given): the activity (protection/inhibition) (run 9, at 19.8 µM (top of the series)) worked out at 50.7%; the activity (protection/inhibition) (run 9, at 39.5 µM (top of the series)) is 55.4%; the activity (protection/inhibition) under setting [1] was -7.08%.
